# TAR Tat displ = TAR RNA-Tat peptide displacers, HIV-1, primary screen, biochemical, FRET, FAM/TAMRA-labeled Tat. HIV-1 TAR RNA, Tat peptide displacement FRET; hits give high values. z-score (test concentration not listed). 100,000 tested, 0.6% active. AID 1259389, 2018; active means z-score of 3 or more in at least 2 runs
# CDC25B CDK2 inh = primary biochemical HTRF screen for blockers of M-phase inducer phosphatase 2 binding to CDK2/cyclin A; HTRF CDC25B-CDK2/CyclinA binding, anti-His/anti-Flag; hits give high values; z-score (concentration not given with the values); 94,000 tested, 0.72% active; in the data active means z-score above about 3.2
# * = called active by the depositor; · = no result given. This is a sample that favours compounds with a hit; in the whole collection about 0.93% have one here.
SMILES,TAR Tat displ,CDC25B CDK2 inh
CCC(C)NC(=O)C1=CC(c2ccc(F)cc2)=NS(=O)(=O)N1C (stereo not given),3.75*,-2.22
Cc1ncc(CO)c2c1Oc1nc(-c3ccc(F)cc3)[nH]c(=O)c1C2,0.72,-1.7
O=C(O)CN(CC(=O)O)S(=O)(=O)c1ccccc1,16.5*,·
O=C(Nc1ccc2oc(-c3cccc(F)c3)nc2c1)c1ccc([N+](=O)[O-])o1,22.3*,2.52
CN(CCNC(=O)Nc1cn(C)c(=O)c2ccccc12)Cc1ccccc1,-2.57,·
COc1ccc(CCn2c(C)c3c(C)nn4cc(-c5ccc(C)o5)cc4c3c2C)cc1OC,34.7*,8.04
COc1cc(/C=C/C(=O)O)ccc1O,1.49,·
O=C(NCCSc1ccccc1)c1cccc(-n2cnnc2)n1,1.44,·
CCCn1c(NCc2ccco2)nc2ccccc21,1.02,-0.65
C=CCN(C(=O)CSc1nncn2c1cc1occc12)c1ccccc1,1.36,·
Cc1c(-c2noc(C(=O)N3CCC(N4CCCCC4)CC3)n2)oc2ccccc12,-0.65,·
C=C1c2c(Cl)ccc(O)c2C(O)=C2C(=O)[C@]3(O)C(O)=C(C(N)=O)C(=O)[C@@H](N(C)C)[C@@H]3[C@@H](O)[C@H]12,19.7*,·
O=C(NCc1ccco1)C1=Cc2sc3c(c2CS1)CCCC3,1.27,·
CCOc1ccccc1NS(=O)(=O)c1cc(Br)cnc1N,1.08,-1.39
O=C(O[C@@H]1Cc2c(O)cc(O)cc2O[C@@H]1c1cc(O)c(O)c(O)c1)c1cc(O)c(O)c(O)c1,25.1*,·
CN(C)S(=O)(=O)c1ccc(C(=O)Nc2sc3c(c2C(N)=O)CCCC3)cc1,3.39,-2.28
O=C(CSc1nc(-c2ccc(Cl)cc2)nc2cc(=O)[nH]n12)Nc1ccccc1,16.8,·
O=c1c(O)cccc2cc(O)c(O)c(O)c12,30.4*,·
O=S(=O)(c1ccccc1)N1CCN(Cc2ccc3c(c2)OCO3)CC1,1.22,-0.65
CC(C)CCNC(=O)NCc1c(-n2cccc2)sc2c1CCN(C)C2,-7.42,1.84
CCc1ccc(C2CC(=O)N3CN(c4ccccc4)CSC3=C2C#N)cc1 (stereo not given),-1.18,4.46*
Cc1ccc(OS(=O)(=O)c2cc(Cl)c(Cl)cc2Cl)c([N+](=O)[O-])c1,·,-0.04
CCN1C(=O)Cc2cc(NC(C)=O)ccc21,-0.24,·
O=C1C[C@@H](c2ccc(O)cc2)Oc2cc(O)cc(O)c21,2.87,·
CC(=O)N1c2ccc(S(=O)(=O)N3c4ccccc4CC3C)cc2CC1C (stereo not given),0.07,·
SMILES,TAR Tat displ,CDC25B CDK2 inh
N#CC1=C2SCN(c3ccccc3F)CN2C(=O)CC1c1ccccc1 (stereo not given),0.23,6.48*
O=C1CC(c2ccco2)Cc2[nH]c(=O)c(-c3nc(-c4ccc(Oc5ccccc5)cc4)cs3)cc21 (stereo not given),0.71,15.9
COCCNc1oc2c(c1-c1cccc(Cl)c1)c(=O)oc1ccccc12,0.62,·
Oc1ccc2c(c1)O[C@H](c1ccc(O)c(O)c1)[C@@H](O)C2,3.12,·
CCOC(=O)C1CCCN(C(=O)c2sc3nc(C)nc(N4CCC(C)CC4)c3c2C)C1 (stereo not given),·,-0.42
O=C(O)CN1C(=O)/C(=C\c2ccc(-c3cccc4c3C(=O)c3ccccc3C4=O)o2)SC1=S,·,10.3*
COc1cccc(NC(=O)Nc2sc3nc4n(c(=O)c3c2C)CCC(C)CC4)c1 (stereo not given),0.79,-3.04
CSc1ccc(CNC(=O)c2ccc3c(c2)nc2n3CCCC2)cc1,0.42,·
O=C(Cc1ccsc1)N1CCC(n2nc(-c3ccccc3)oc2=O)CC1,1.45,0.25
Cc1ccc2c(ccc(/C=C3\Sc4ccccc4N3C)[n+]2C)c1,-9.18,0.39
Fc1ccc(NC(=S)Nc2cccc3c(NC(=S)Nc4ccc(F)cc4)cccc23)cc1,·,17.6*
Cc1oc2ccc(NS(=O)(=O)c3ccccc3)cc2c1C(=O)O,18.2*,-0.14
CC(C)Cc1nnc(NC(=O)c2nn(-c3cccc(Cl)c3)ccc2=O)s1,0.17,-0.9
O=C(CSc1ccc2nc(-c3ccccc3)cn2n1)c1ccccc1,-1.87,·
CCCCN(C)CCNS(=O)(=O)c1cc(Br)cc2c1N(C(C)=O)CC2,·,7.38*
CCOC(=O)c1c(NC(C)=O)c2c3c(sc2n1CC(=O)NCc1ccco1)CCCC3,14*,·
COc1ccc(-c2noc(CN3CCCCC3)n2)cc1OC,2.01,-0.8
Cc1c(C(=O)O)sc2ncnc(NCCC3=CCCCC3)c12,6.61*,·
COc1ccc(C(=O)CSc2ccc(-c3cccs3)nn2)cc1,0.45,·
O=C(Nc1ccccc1)Nn1cnnc1,·,-0.44
CSc1sc(C(=O)NC(=O)Nc2ccc(Cl)cc2)c2c1-c1nocc1CC2,·,12.8*
Cn1c(=O)c(C(=O)O)nc2ccccc21,0.87,-1.76
CCOC(=O)C1CCCN(Cc2oc(CO)cc(=O)c2O)C1 (stereo not given),·,1.47
COc1ccccc1-n1cnc2cc(NCc3ccncc3)ccc21,0.48,13.2*
Cc1ccc(Cc2nnc(-c3ccc(N)cc3Cl)o2)cc1,-0.34,·
SMILES,TAR Tat displ,CDC25B CDK2 inh
COc1ccccc1N1CSC2=C(C#N)C(c3ccc(Br)cc3)CC(=O)N2C1 (stereo not given),-4.77,1.51
O=S(=O)(O)c1cc[n+]([O-])cc1,·,4.4*
COc1ccc(C(=O)c2cn(Cc3cccc(OC)c3)c3cc(OC)c(OC)cc3c2=O)cc1,1.62,-0.99
CC(C)CCNC(=O)c1cc2c(s1)-c1ccsc1CC2,0.55,·
Cc1ccc(C2NC(=O)c3n[nH]c(-c4ccco4)c32)cc1 (stereo not given),-3.48,-0.08
Cc1ncc(-c2ccc(S(=O)(=O)N3CCCCC3)cc2)o1,1.17,·
O=C(O)c1ccc2nc(-c3ccco3)c(-c3ccco3)nc2c1,51.4*,·
CCC(C)NC(=O)c1ccc2c(c1)N=C(C)c1cc(C)ccc1S2 (stereo not given),5.86*,-1.87
O=C1c2ccccc2S(=O)(=O)N1CC(O)COc1ccccc1 (stereo not given),·,-1.24
O=C(c1cc2c(s1)-c1ccccc1OC2)N1CCOCC1,-0.56,-0.03
O=C(O)CCSc1cccc2cccc(C(=O)O)c12,·,10.9*
N#CC1=C2N=C(N)c3ccccc3N2C2=C(C(=O)CCC2)C1c1ccc(Cl)cc1 (stereo not given),1.53,-1.28
O=S(=O)(NCc1ccc(-c2csnn2)cc1)c1cc(C(F)(F)F)cc(C(F)(F)F)c1,·,-0.91
Cn1c(SCC(=O)Nc2ccc3[nH]c(=O)[nH]c3c2)nnc1-c1ccccc1,0.78,-0.17
CCn1c[n+](CC(O)COc2ccccc2)c2ccccc21 (stereo not given),1.19,-0.35
Cc1cccc(NS(=O)(=O)c2cc(/C=C/c3onc(C)c3[N+](=O)[O-])ccc2C)c1,0.73,·
CSc1ccc(C2CC(=O)N3CN(c4ccc(C)cc4)CSC3=C2C#N)cc1 (stereo not given),-3.11,5.48*
Cc1cn2c(=O)cc(CSc3nnc(NC(=O)c4ccccc4)s3)nc2s1,0.28,·
CC(C)(C)n1cnc2cc(NCc3ccco3)ccc21,1.44,0.72
O=C(NCCCN1CCCCCC1)c1cc(=O)[nH]c2ccc(S(=O)(=O)N3CCCCC3)cc12,·,-2.27
Cc1ccccc1-c1nc2c3c(C)c(C)n(Cc4ccco4)c3ncn2n1,1.16,-2.47
CCn1c(SCC(=O)Nc2nc(C)cs2)nnc1-c1cc2ccccc2o1,5.35*,·
O=c1[nH]c(-c2ccccc2O)nc2c1Cc1cc(Cl)ccc1O2,2.25,-1.3
Nc1n[nH]c2cc(=O)[nH]c(O)c12,·,-0.59
CC1(C(=O)NC2CCCC2)Cn2c(ccc2-c2ccco2)C(=O)N1c1ccc(Cl)cc1 (stereo not given),0.75,·
COc1ccccc1Cn1cc2c(-c3ccc(F)cc3)nnc-2c2cc3c(cc21)OCO3,2.04,0.03

# Screens: PubChem, Center for Chemical Genomics, University of Michigan
